Test systems include DU-145 prostate; K-562 leukemia; MALME-3M melanoma; MDA-MB-231 breast; RXF 393 renal; SF-268 CNS; SF-295 CNS; SF-539 CNS; UACC-257 melanoma; M14 melanoma; HCT-15 colon; HT29 colon; SNB-75 CNS; SNB-19 CNS; PC-3 prostate; SK-MEL-5 melanoma; UACC-62 melanoma; LOX IMVI melanoma; SK-MEL-28 melanoma; U251 CNS.
What all share (assay): NCI-60 one-dose screen, 48 h (100 = growth as untreated, 0 = no growth, -100 = all killed)
Holding throughout (settings): 10 µM unless noted

Structures are written as SMILES. This is part of a sample that, as a whole, favours compounds with a hit. Of some 83,000 tested, about 20% had one in any assay.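 A percent growth of 40 corresponds to 60% growth inhibition; 0 means no net growth; -100 means all cells died. Active threshold: below 10.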 A number with no mark means an inactive call. Active and inactive are the calls of the source.

This is an account of results in PubChem BioAssay (NCI).

Turning to `O=C(/C=C/c1cccc(Cl)c1Cl)Nc1ncc(Cc2ccccc2Cl)s1`, the growth with DU-145 prostate was 53.3%; with K-562 leukemia, 13.4%; in the assay with MALME-3M melanoma, 62.1%; in the assay on MDA-MB-231 breast, 75%; in the assay with RXF 393 renal it was 37.8%; in the assay with SF-268 CNS it was 82.2%. The growth in the assay with SF-295 CNS is 21.4%; in the assay on SF-539 CNS, 11.5%; with UACC-257 melanoma, 78.1%; with M14 melanoma, 12.5%; in the assay on HCT-15 colon, 21.1%; in the assay with HT29 colon, 11.9%. For the same compound, the growth in the assay on SNB-75 CNS was 36.4%; in the assay with SNB-19 CNS, 47.2%; in the assay with PC-3 prostate, 56.5%; in the assay on SK-MEL-5 melanoma it was 45.8%; with UACC-62 melanoma, 42.7%; in the assay with LOX IMVI melanoma it was 44.7%. For the same compound, in the assay on SK-MEL-28 melanoma, the growth was 58.6%.
Take `CC(C)N1C(=O)/C(=c2\sc3n(c2=O)C2C(NN=3)N(C)C(=O)N2C)c2ccccc21` (stereo unspecified): the growth was 84.3% in the assay on DU-145 prostate; 27% in the assay on K-562 leukemia; 53.2% in the assay with MALME-3M melanoma; 90.9% in the assay with MDA-MB-231 breast; 57.3% in the assay on RXF 393 renal; 74.9% in the assay on SF-268 CNS. The growth in the assay on SF-295 CNS is 50.1%; in the assay on SF-539 CNS it was 49.2%; with UACC-257 melanoma, 50%; with M14 melanoma it was 44.9%; with HCT-15 colon it was 37.8%; with HT29 colon it was 31.3%. Further, the growth was 4.34% (active) in the assay on SNB-75 CNS; 48.2% in the assay on U251 CNS; 55% in the assay on PC-3 prostate; 48.8% in the assay with SK-MEL-5 melanoma; 33.4% with UACC-62 melanoma; 56.6% with LOX IMVI melanoma. Moreover, the growth in the assay with SK-MEL-28 melanoma was 64%.
For `O=S(=O)(NCCNc1nccc(-c2c(-c3ccc(F)c(O)c3)nc3sccn23)n1)c1ccc(F)cc1`, the growth in the assay with DU-145 prostate was 34.4%; in the assay with K-562 leukemia it was 14.7%; in the assay on MALME-3M melanoma, 5.92% (active); with MDA-MB-231 breast, 25.5%; in the assay with RXF 393 renal, -4.56% (active); in the assay on SF-268 CNS, 37.3%. The growth in the assay on SF-295 CNS is 53.4%; in the assay on SF-539 CNS, 44.3%; in the assay with UACC-257 melanoma it was 32.1%; in the assay on M14 melanoma, 15.5%; in the assay with HCT-15 colon, 29.9%; in the assay with HT29 colon, 16.7%. The growth in the assay on SNB-75 CNS is 64.1%; in the assay on U251 CNS it was 45.5%; in the assay with PC-3 prostate it was 29.9%; with SK-MEL-5 melanoma, -41.5% (active); with UACC-62 melanoma, 4.93% (active); in the assay on LOX IMVI melanoma, 16.6%. Moreover, the growth in the assay with SK-MEL-28 melanoma is 20.5%.
As for `O=C(/C=C/c1ccccc1)c1ccc(Nc2nc(Nc3ccc(F)cc3)nc(Nc3ccc(Cl)cc3)n2)cc1`, the growth in the assay with DU-145 prostate was 97.7%; with K-562 leukemia, 70.9%; in the assay on MALME-3M melanoma, 109%; in the assay on MDA-MB-231 breast, 81.5%; with RXF 393 renal, 134%; in the assay on SF-268 CNS, 88.1%. The growth in the assay on SF-295 CNS was 69.3%; in the assay on SF-539 CNS, 97.2%; in the assay on UACC-257 melanoma it was 110%; with M14 melanoma it was 81.2%; in the assay on HCT-15 colon, 86.7%; in the assay with HT29 colon, 83.5%. In addition, the growth is 95% with SNB-75 CNS; 78.9% with U251 CNS; 74.5% in the assay on PC-3 prostate; 79% in the assay on SK-MEL-5 melanoma; 100% in the assay on UACC-62 melanoma; 85.1% in the assay on LOX IMVI melanoma. For the same compound, the growth in the assay on SK-MEL-28 melanoma was 90.9%.
As to `COc1ccc(-c2cc(-c3ccccc3)nc(N3CCN(CCNc4ccnc5cc(Cl)ccc45)CC3)n2)cc1`, the growth with DU-145 prostate was -33.4% (active); in the assay with K-562 leukemia, 0.988% (active); with MALME-3M melanoma, -87.7% (active); in the assay with MDA-MB-231 breast it was -82.4% (active); in the assay on RXF 393 renal, -34.7% (active); with SF-268 CNS, -15.1% (active). In addition, the growth is 82.7% in the assay on SF-295 CNS; -40% (active) in the assay on SF-539 CNS; -84.5% (active) in the assay on UACC-257 melanoma; -70.9% (active) in the assay with M14 melanoma; -82% (active) with HCT-15 colon; -67.6% (active) in the assay with HT29 colon. Besides, the growth in the assay on SNB-75 CNS was 83.6%; in the assay with SNB-19 CNS it was 72.7%; in the assay on PC-3 prostate, 32.4%; in the assay on SK-MEL-5 melanoma it was -98.6% (active); in the assay on UACC-62 melanoma, 62.2%; in the assay with LOX IMVI melanoma it was -95.1% (active). Further, in the assay on SK-MEL-28 melanoma, the growth is -93.1% (active).
Consider `CC1(C)C(N)=Nc2cc(OCCCN3Cc4ccccc4C3)c(OCC3CC3)cc21`, for which the growth in the assay with DU-145 prostate was 93.8%; with K-562 leukemia, 38.8%; in the assay on MALME-3M melanoma, -14% (active); with MDA-MB-231 breast, 49.1%; in the assay on RXF 393 renal, 69.3%; in the assay on SF-268 CNS, 80.2%. The growth in the assay with SF-295 CNS was 78.3%; in the assay with SF-539 CNS it was 70.3%; with UACC-257 melanoma it was 1.23% (active); in the assay on M14 melanoma, -45.1% (active); in the assay on HCT-15 colon, 40%; in the assay with HT29 colon it was 31.6%. In addition, the growth in the assay on SNB-75 CNS is 77.3%; with U251 CNS, 56.4%; with PC-3 prostate, 49.6%; with SK-MEL-5 melanoma, 53.1%; in the assay on UACC-62 melanoma, 78%; with SK-MEL-28 melanoma it was 56.2%.
In the case of `N#Cc1c(-c2ccccc2)nc(SCC(O)CN2CCOCC2)nc1N1CCOCC1` (stereo unspecified), the growth in the assay on DU-145 prostate was 61.7%; in the assay with K-562 leukemia, 90%; in the assay with MALME-3M melanoma, 23.1%; in the assay with MDA-MB-231 breast it was 77.3%; with RXF 393 renal it was 72.5%; in the assay with SF-268 CNS, 62.3%. The growth was 43.6% with SF-295 CNS; 56.6% in the assay on SF-539 CNS; 17.1% in the assay on UACC-257 melanoma; 59.9% in the assay on M14 melanoma; 80.1% in the assay with HCT-15 colon; 68.5% with HT29 colon. Moreover, the growth was -4.63% (active) in the assay with SNB-75 CNS; 65.8% in the assay with SNB-19 CNS; 56.5% in the assay on PC-3 prostate; 66.6% in the assay with SK-MEL-5 melanoma; 42.9% in the assay on UACC-62 melanoma; 78% in the assay on LOX IMVI melanoma. Moreover, the growth with SK-MEL-28 melanoma was 59.9%.
For `C=C1C(=O)O[C@H]2[C@H]1CC/C(COC(=O)/C=C/C(=O)OC/C1=C/CC[C@@]3(C)O[C@H]3[C@H]3OC(=O)C(=C)[C@@H]3CC1)=C\CC[C@@]1(C)O[C@@H]21`, the growth with DU-145 prostate is 25.4%; with K-562 leukemia, 5.18% (active); with MALME-3M melanoma it was -27.3% (active); in the assay on MDA-MB-231 breast, -7.25% (active); in the assay with RXF 393 renal, -11.3% (active); with SF-268 CNS, 90.3%. Moreover, the growth was 115% in the assay on SF-295 CNS; 82.2% with SF-539 CNS; 60.3% in the assay on UACC-257 melanoma; 27.5% with M14 melanoma; 13.1% with HCT-15 colon; 8.88% (active) with HT29 colon. Besides, the growth was 95.2% with SNB-75 CNS; 76% in the assay with U251 CNS; 61.1% with PC-3 prostate; 83.1% in the assay with SK-MEL-5 melanoma; 55.1% in the assay with UACC-62 melanoma; 3.81% (active) with LOX IMVI melanoma. Also, in the assay on SK-MEL-28 melanoma, the growth is 51.8%.
